Compound activity: PubChem, The Scripps Research Institute Molecular Screening Center
Hits are enriched below; roughly 4.6% of the tested compounds scored in any of these assays.
Wee1 stabilizer – blocks degradation of human Wee1 kinase | P30291 | HeLa Luc-Wee1K328M stability, luciferase luminescence; 100% = proteasome inhibitor MG132 effect | reporter increase, % at 5 µM | hit rate 1.2% among 220,000 | AID 1321;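 active = activation above the mean of all tested compounds plus 3 SD, set per screening run, cut at about 8.8% in these data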;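 also: cells exposed to compound for 20 h before luminescence read; 0% = DMSO alone and 100% = MG132 at 30 µM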
Target sequence (P30291 whole entry K328M): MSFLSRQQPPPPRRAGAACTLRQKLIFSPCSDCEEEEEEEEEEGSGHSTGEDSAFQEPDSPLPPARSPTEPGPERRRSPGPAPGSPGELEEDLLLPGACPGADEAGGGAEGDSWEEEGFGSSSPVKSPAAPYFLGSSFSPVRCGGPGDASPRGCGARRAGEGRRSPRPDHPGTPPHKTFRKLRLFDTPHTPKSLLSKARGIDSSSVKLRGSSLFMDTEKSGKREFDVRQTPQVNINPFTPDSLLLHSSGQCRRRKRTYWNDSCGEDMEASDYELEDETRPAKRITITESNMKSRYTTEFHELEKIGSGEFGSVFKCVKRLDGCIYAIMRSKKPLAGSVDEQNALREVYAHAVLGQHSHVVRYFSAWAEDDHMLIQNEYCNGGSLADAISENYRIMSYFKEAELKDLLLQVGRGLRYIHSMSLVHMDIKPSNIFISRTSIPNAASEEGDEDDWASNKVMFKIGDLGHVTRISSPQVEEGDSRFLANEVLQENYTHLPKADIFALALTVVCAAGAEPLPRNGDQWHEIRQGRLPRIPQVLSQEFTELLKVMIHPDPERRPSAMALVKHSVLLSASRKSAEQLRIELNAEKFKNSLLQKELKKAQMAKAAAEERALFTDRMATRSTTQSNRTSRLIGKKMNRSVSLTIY
hgDAF12 agonist – activates the H. glycines DAF-12 receptor ligand-binding domain; activation, % at 6.8 µM; AID 687014; HEK293 GAL4-hgDAF12 UAS-luciferase reporter, agonist luminescence; normalized to butyrate control; hit rate 1.8% among 370,000;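 active = activation above a cutoff set at the mean of all screened compounds plus 3 SD, cut at about 10% in these data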;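 also: 0% = DMSO wells and 100% = sodium butyrate wells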
DAX1 inh-1 – inhibitors of DAX1 repression of SF-1 activated StAR promoter. HEK293T StAR-luciferase reporter, SF-1/DAX-1 repression relief. inhibition, % at 6.8 µM. hit rate 1.1% among 370,000;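 active = inhibition above the mean over all tested compounds plus 3 SD, cut at about 3.6% in these data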;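 also: 0% = DAX-1 cells with DMSO and 100% = cells lacking DAX-1 with DMSO; higher inhibition means more luminescence from relief of DAX-1 repression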
hcDAF12 agonist – activates DAF-12 receptor from parasite H. contortus | activation, % at 6.8 µM | HEK293 hcDAF-12 lit1-tk-luc reporter, luminescence; 0% DMSO, 100% Δ7-dafachronic acid | AID 652067 | hit rate 1.4% among 370,000;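 active = activation above the mean of all tested compounds plus 3 SD, cut at about 5.5% in these data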;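 also: 100% = response to 3 µM Δ7-dafachronic acid high control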
ssDAF12 agonist – S. stercoralis DAF-12 activation, primary screen. activation, % at 6.8 µM. AID 652126. hit rate 1% among 370,000. HEK293 ssDAF-12/GRIP1 lit1-tk-luc reporter, luminescence; % of 3 µM dafachronic acid response;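 active = activation above the mean over all tested compounds plus 3 SD, cut at about 0.9% in these data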;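 also: 0% = DMSO-only wells and 100% = 3 µM delta7-dafachronic acid wells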
DAX1 inh-2 – inhibits human nuclear receptor DAX1 | HEK293 Gal4-DAX1 luciferase reporter, luminescence | inhibition, % at 6.75 µM | hit rate 0.99% among 340,000;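 active = inhibition above the mean over all tested compounds plus 3 SD, cut at about 4.2% in these data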;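 also: 0% = DAX1-transfected cells with DMSO and 100% = empty-vector control cells with DMSO; inhibition shows as a rise in luminescence from relieved DAX1 repression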
The depositor's hits bear a star; · = no result given.

SMILES | Wee1 stabilizer | hgDAF12 agonist | DAX1 inh-1 | hcDAF12 agonist | ssDAF12 agonist | DAX1 inh-2
CC(=O)c1ccc(NC(=O)Nc2ccccc2)cc1 | 4 | 13* | 3.6* | 4 | 0 | -1
Cc1cccc(-c2nnn3c2nc(NCCc2ccc(S(N)(=O)=O)cc2)c2ccccc23)c1 | 2 | 0 | 0 | 3 | 0 | -2
O=C(c1ccccc1Oc1nnnn1-c1ccccc1)N1CCOCC1 | -3 | 0 | 0 | -2 | -1 | 0
N#C/C(=C\c1ccc(N2CCOCC2)o1)C(=O)NC1CCCCC1 | 0 | -2 | 0 | -2 | -1 | -3
CCOC(=O)c1cc(C#N)c(SCC(=O)c2cc(C#N)c(SC)nc2C)nc1C | · | 0 | 0 | 4 | -1 | 1
CC(C)OCCCNC(=S)NNC(=O)c1ccc(Cl)c(Cl)c1 | 2 | 11* | 1 | 0 | -1 | -1
O=C1C=C(/C=C/C2C=CC=CC2)C[C@@H](c2ccc(Cl)cc2)C1 (some centres undefined) | · | -1 | 0 | 0 | -1 | 1
COC(=O)[C@]12C[C@H](CC(=O)N3CCOCC3)C(=O)N(Cc3ccc4c(c3)OCO4)C1=C[C@H](C(C)C)O[C@@H]2C1CC1 | · | -1 | 0 | -3 | 0 | ·
O=C(C=Cc1cccc(O)c1)c1ccccc1O | · | 12* | 0 | 3 | -1 | 0
CCCCC1CCC(C(=O)N(C)CC(=O)Nc2cccc(F)c2)CC1 (centres undefined) | · | 2 | -1 | 0 | -1 | 0
O=C(c1ccco1)[C@@H]1[C@@H]2C(=O)N(c3ccc(F)cc3)C(=O)[C@@H]2C2c3ccccc3C=CN21 (some centres undefined) | 1 | 3 | 0 | 5 | 0 | ·
CC1CN/C(=C\C(=O)c2ccc(Cl)cc2)C(=O)N1 (centres undefined) | 2 | 12* | 4 | 5 | 1 | 1
CN(/C=C/c1c([N+](=O)[O-])c(=O)n(C)c(=O)n1C)c1ccccc1 | 9.4* | -2 | 0 | 1 | -1 | 0
Cc1cc(-c2ccccc2)nc(N/N=C/c2ccccc2F)n1 | · | 8 | 0 | 2 | -1 | -1
O=c1[nH]c2cc(Br)c(Br)nc2[nH]1 | · | -1 | 1 | -1 | -1 | ·
Oc1ccc2ccccc2c1/C=N/Nc1nnc(-c2ncc[nH]2)c2ccccc12 | 7 | -3 | 0 | 0 | -1 | -2
CC12COC3(C(=O)Nc4ccccc4)CC1CCC32C (centres undefined) | -1 | -2 | 0 | -1 | -1 | 1
COc1ccc(C(C(=O)Nc2ccc(F)cc2)N2CCN(CC(=O)N3CCCC3)CC2)cc1 (centres undefined) | · | -2 | 4.2* | -1 | -1 | ·
O=C(C1CCCO1)N1CCN(C2=Nc3ccccc3Sc3ccccc32)CC1 (centres undefined) | · | -1 | 0 | 0 | -1 | ·
N/C(=N\OC(=O)c1ccc2ccccc2c1)c1ccccn1 | -5 | -11 | 0 | -2 | -2 | -5
CC[C@@H](NCCCn1cnc2c(SC)ncnc21)c1ccccc1 | · | 9 | 1 | -2 | -1 | 2
COc1ccc(NC(=O)/C=C/c2cccc(F)c2)cn1 | 6 | 13* | 3 | 2 | -1 | 2
O=C(CNCc1ccccc1Cl)Nc1ccc2c(c1)OCCO2 | -1 | 12* | 3 | 0 | -1 | 2
CCOC(=O)NC(=O)CSc1nc(-c2ccc(C)c(C)c2)cn1-c1ccccc1 | 1 | 10 | 2 | 5.7* | 0 | 1
COc1ccc(N2CCN(CCNS(=O)(=O)c3ccc(F)cc3)CC2)cc1 | · | -1 | -1 | 0 | -2 | ·
SMILES | Wee1 stabilizer | hgDAF12 agonist | DAX1 inh-1 | hcDAF12 agonist | ssDAF12 agonist | DAX1 inh-2
CCCCOc1ccc(C(=O)NCC(=O)NC2CCCCC2)cc1 | · | 1 | -1 | -2 | -2 | 0
O=C(NCCCCc1ccccc1)c1ccccc1F | · | 4 | 0 | -1 | -1 | -1
CN(C)c1ccc(N=Cc2nc(-c3ccccc3)oc2OC(=O)c2cccc(Cl)c2)cc1 | 2 | 12* | 3 | 1 | -1 | 2
c1csc(-c2nc3c4ccccc4c4ccccc4c3[nH]2)c1 | -2 | 2 | -1 | 0 | 0 | -1
CCC(C)(C)NC(=O)CN(Cc1cccs1)C(=O)CNS(=O)(=O)c1ccc(C)cc1 | 2 | 0 | -1 | 0 | -1 | 6.4*
Clc1cccc(Cl)c1/C=N\Nc1nccs1 | 0 | 2 | 0 | 1 | 0 | 1
COc1ccc(/C=C2\SC(N)=NC2=O)cc1 | · | 5 | -1 | -1 | -1 | 4.9*
Cc1ccc(S(=O)(=O)N(C)CC(=O)N2CCN(Cc3ccccc3)CC2)cc1 | · | -2 | -1 | 1 | -1 | 5.0*
Cc1ccc(C(=O)NC(=S)NCC2CCCO2)cc1Br (centres undefined) | -1 | 10 | 1 | 5.7* | 0 | 2
CCn1c(NCc2cccs2)nc2ccccc21 | 1 | 0 | 0 | -1 | -1 | 1
O=C(Nc1nc2ccccc2[nH]1)c1ccc(OC(F)F)cc1 | · | 11* | 1 | 3 | 0 | -2
COC(=O)[C@]12C[C@H](CC(=O)NCCCN3CCCC3=O)C(=O)N(Cc3ccc(Cl)cc3Cl)C1=C[C@H](C(C)(C)C)O[C@@H]2C | · | 1 | -1 | -3 | -1 | ·
CCn1c(NC(=O)c2ccccc2)nc2ccccc21 | 1 | 3 | -1 | 5 | 2.3* | ·
CCCCOc1ccc(-c2cn3ccccc3n2)cc1[N+](=O)[O-] | 4 | 11* | 0 | 1 | -1 | -1
CCOc1cc(/C=C\c2nc(O)c([N+](=O)[O-])c(=O)[nH]2)ccc1OC(C)C | · | -2 | 0 | 0 | -1 | 0
COCC(=O)Nc1ccc2c(c1)[C@@H]1C[C@H](CC(=O)OC)O[C@H](CO)[C@@H]1O2 | · | 0 | 0 | -2 | -1 | 4.6*
COC(=O)C[C@@H]1C[C@H]2c3cc(NC(=O)CC4CC4)ccc3O[C@H]2[C@@H](CO)O1 | · | -1 | 1 | -1 | -1 | 2
Cc1cccc(NC(=S)NNc2cccc(Cl)c2)c1 | · | 1 | 0 | 3 | 1.0* | -1
c1cnc2ccc3ncccc3c2c1 | 4 | 5 | 1 | 2 | -1 | 5.0*
COc1ccc(N=Nc2[nH]c3ccc(C)cc3c2O)cc1 | 2 | 2 | 0 | 4 | 0 | 0
COc1cc(/C=N/NC(=O)COc2ccc(-n3cnnn3)cc2)ccc1OCC(N)=O | 9.2* | 1 | -1 | 0 | 0 | 4
C=CCN1C(=O)[C@@H](CC(=O)NCCCN2CCCC2=O)[C@]2(C(=O)OCC)CCCCC/C=C/12 | · | 6 | 0 | 1 | -1 | ·
O=C(C1CCN(S(=O)(=O)c2cccc3cccnc23)CC1)N1CCN(c2ccccc2)CC1 | 1 | 12* | 0 | 1 | -1 | 2
